Among the test systems are DU-145 prostate; K-562 leukemia; MALME-3M melanoma; MDA-MB-231 breast; RXF 393 renal; SF-268 CNS; SF-295 CNS; SF-539 CNS; UACC-257 melanoma; M14 melanoma; HCT-15 colon; HT29 colon; SNB-75 CNS; SNB-19 CNS; U251 CNS; PC-3 prostate; SK-MEL-5 melanoma; UACC-62 melanoma; LOX IMVI melanoma; SK-MEL-28 melanoma.
Holding throughout (experiment): NCI-60 one-dose screen, 48 h (100 = growth as untreated, 0 = no growth, -100 = all killed)
What all share (details): 10 µM unless noted

This is part of a sample that, as a whole, favours compounds with a hit. Of some 83,000 tested, about 20% had one in any assay.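 Single-concentration screen, 48 h exposure, 96-well plates. Endpoint: percent growth. Below 10 = active.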 Activity calls are given as the source filed them.

On to `O=c1cc(-c2ccc3c(c2)OCCO3)oc2cc(Cl)ccc12`, for which the growth in the assay on DU-145 prostate is 25.6% (inactive); in the assay with K-562 leukemia, 35.1% (inactive); in the assay with MALME-3M melanoma it was -16.3% (active); in the assay on MDA-MB-231 breast, 27.3% (inactive); in the assay on RXF 393 renal, 55.6% (inactive); in the assay with SF-268 CNS it was 21.1% (inactive). For the same compound, the growth was 19.6% (inactive) in the assay with SF-295 CNS; -32.7% (active) in the assay on SF-539 CNS; 52.8% (inactive) with UACC-257 melanoma; 60.6% (inactive) with M14 melanoma; 74.5% (inactive) with HCT-15 colon; -16.8% (active) in the assay with HT29 colon. Further, the growth was -38.5% (active) in the assay with SNB-75 CNS; 30.3% (inactive) with SNB-19 CNS; 4.26% (active) in the assay on U251 CNS; 43.3% (inactive) in the assay with PC-3 prostate; 76.3% (inactive) in the assay with SK-MEL-5 melanoma; 65.1% (inactive) with UACC-62 melanoma. Also, the values for the growth in the assay with LOX IMVI melanoma and in the assay with SK-MEL-28 melanoma were 32.1% (inactive) and 21.4% (inactive), respectively.
Turning to `CCCCCCCCCCCCCCCc1cc(O)ccc1[N+](=O)[O-]`, the growth in the assay on DU-145 prostate was 104% (inactive); in the assay on K-562 leukemia, 67.7% (inactive); in the assay on MALME-3M melanoma, 96.4% (inactive); in the assay with MDA-MB-231 breast it was 69.2% (inactive); in the assay on RXF 393 renal it was 95% (inactive); with SF-268 CNS it was 91.6% (inactive). For the same compound, the growth in the assay on SF-295 CNS is 94.3% (inactive); in the assay on SF-539 CNS it was 103% (inactive); with UACC-257 melanoma, 87.3% (inactive); in the assay on M14 melanoma, 93.1% (inactive); in the assay with HCT-15 colon, 73.7% (inactive); in the assay on HT29 colon, 107% (inactive). Further, the growth in the assay with SNB-75 CNS was 83.1% (inactive); with SNB-19 CNS, 99.9% (inactive); in the assay on U251 CNS, 70.1% (inactive); in the assay on PC-3 prostate, 59.5% (inactive); with SK-MEL-5 melanoma, 76.1% (inactive); in the assay with UACC-62 melanoma, 67.9% (inactive). The figures for the growth with LOX IMVI melanoma and with SK-MEL-28 melanoma were 98% (inactive) and 102% (inactive), respectively.
Turning to `COc1ccc(/C=C(/C(=O)N2CCN(c3ccccc3)CC2)c2cc(OC)c(OC)c(OC)c2)cc1O`, the growth is 4.21% (active) with DU-145 prostate; 6.23% (active) in the assay with K-562 leukemia; 60% (inactive) in the assay with MALME-3M melanoma; 19.5% (inactive) in the assay with MDA-MB-231 breast; 20.4% (inactive) in the assay on RXF 393 renal; 36.9% (inactive) with SF-268 CNS. Further, the growth was 7.72% (active) with SF-295 CNS; -10.8% (active) in the assay with SF-539 CNS; 58.1% (inactive) in the assay on UACC-257 melanoma; 3.13% (active) in the assay on M14 melanoma; 12.8% (inactive) in the assay with HCT-15 colon; 48.4% (inactive) in the assay on HT29 colon. For the same compound, the growth was 67.8% (inactive) in the assay on SNB-75 CNS; 27.1% (inactive) in the assay with SNB-19 CNS; 8.04% (active) in the assay on U251 CNS; 23.4% (inactive) in the assay with PC-3 prostate; -13.7% (active) in the assay with SK-MEL-5 melanoma; 27.1% (inactive) in the assay with UACC-62 melanoma. The growth in the assay on LOX IMVI melanoma is 14.7% (inactive); with SK-MEL-28 melanoma, 62.3% (inactive).
Turning to `CCCc1n(Cc2ccc3ccccc3n2)cc[n+]1Cc1ccc2ccccc2n1`, the growth in the assay on DU-145 prostate is 51.2% (inactive); in the assay on K-562 leukemia, 12.8% (inactive); with MALME-3M melanoma it was 12.5% (inactive); in the assay on MDA-MB-231 breast, 17.8% (inactive); with RXF 393 renal, 48.7% (inactive); in the assay with SF-268 CNS, 27.8% (inactive). The growth with SF-295 CNS is 59.9% (inactive); in the assay on SF-539 CNS, 31.2% (inactive); in the assay with UACC-257 melanoma it was -11.5% (active); with M14 melanoma it was 37.2% (inactive); in the assay on HCT-15 colon, 95.7% (inactive); with HT29 colon it was 16.8% (inactive). The growth with SNB-75 CNS is 19.5% (inactive); in the assay on SNB-19 CNS it was 19.1% (inactive); in the assay with U251 CNS, 20.6% (inactive); in the assay on PC-3 prostate, 24.8% (inactive); in the assay on SK-MEL-5 melanoma it was -49% (active); with UACC-62 melanoma, 1.66% (active). In addition, the growth in the assay with LOX IMVI melanoma is 18% (inactive); in the assay with SK-MEL-28 melanoma, 19.3% (inactive).
As for `NC(=O)c1noc(C(=O)c2ccccc2)c1N`, the growth with DU-145 prostate is 104% (inactive); with K-562 leukemia it was 89.5% (inactive); with MALME-3M melanoma, 101% (inactive); in the assay on MDA-MB-231 breast, 109% (inactive); in the assay with RXF 393 renal, 96.2% (inactive); in the assay on SF-268 CNS, 98.4% (inactive). Besides, the growth with SF-295 CNS was 98.9% (inactive); in the assay on SF-539 CNS, 107% (inactive); in the assay with UACC-257 melanoma, 102% (inactive); in the assay with M14 melanoma it was 110% (inactive); with HCT-15 colon, 89.4% (inactive); with HT29 colon it was 83.6% (inactive). The growth was 95.9% (inactive) in the assay with SNB-75 CNS; 90.4% (inactive) with SNB-19 CNS; 85.8% (inactive) in the assay with U251 CNS; 90.9% (inactive) in the assay with PC-3 prostate; 97.9% (inactive) in the assay with SK-MEL-5 melanoma; 96.6% (inactive) with UACC-62 melanoma. The growth was 98.8% (inactive) in the assay with LOX IMVI melanoma and 98.6% (inactive) in the assay on SK-MEL-28 melanoma.
Consider `O=C(Nc1ccc(Oc2ccc(NC(=O)Nc3ccccc3Cl)cc2)cc1)Nc1ccccc1Cl`, for which the growth in the assay with DU-145 prostate is 24.2% (inactive); with K-562 leukemia, 33.6% (inactive); with MALME-3M melanoma it was 66.7% (inactive); with MDA-MB-231 breast, 72.3% (inactive); with RXF 393 renal, -15.8% (active); in the assay on SF-268 CNS, 40.3% (inactive). Further, the growth in the assay on SF-295 CNS is 71.2% (inactive); in the assay with SF-539 CNS, 62.8% (inactive); in the assay on UACC-257 melanoma, 60.5% (inactive); in the assay with M14 melanoma, 65% (inactive); with HCT-15 colon, 38.9% (inactive); with HT29 colon, 45.9% (inactive). Besides, the growth is 58.2% (inactive) in the assay on SNB-75 CNS; 115% (inactive) in the assay with SNB-19 CNS; 24.6% (inactive) with U251 CNS; 1.99% (active) with PC-3 prostate; 62.5% (inactive) in the assay on SK-MEL-5 melanoma; 45.9% (inactive) with UACC-62 melanoma. Moreover, the growth is 48.5% (inactive) with LOX IMVI melanoma and -17.7% (active) in the assay with SK-MEL-28 melanoma.

The values are drawn from PubChem BioAssay (NCI).
